High-throughput results (PubChem)
A selection: hits, their analogues and other compounds. The true share with any hit is near 9.2%.
FLuc counter – inhibits or activates purified firefly luciferase, miR-21 counter-screen; P08659; purified FLuc, Km substrates, luminescence inhibition; Potency, µM (highest dose often 57.5 µM), most hits filed as inhibitors; 360,000 tested, 6.9% active; note: nearly all actives have a fitted effect of over 55% in size
Target sequence (P08659 whole entry, looked up): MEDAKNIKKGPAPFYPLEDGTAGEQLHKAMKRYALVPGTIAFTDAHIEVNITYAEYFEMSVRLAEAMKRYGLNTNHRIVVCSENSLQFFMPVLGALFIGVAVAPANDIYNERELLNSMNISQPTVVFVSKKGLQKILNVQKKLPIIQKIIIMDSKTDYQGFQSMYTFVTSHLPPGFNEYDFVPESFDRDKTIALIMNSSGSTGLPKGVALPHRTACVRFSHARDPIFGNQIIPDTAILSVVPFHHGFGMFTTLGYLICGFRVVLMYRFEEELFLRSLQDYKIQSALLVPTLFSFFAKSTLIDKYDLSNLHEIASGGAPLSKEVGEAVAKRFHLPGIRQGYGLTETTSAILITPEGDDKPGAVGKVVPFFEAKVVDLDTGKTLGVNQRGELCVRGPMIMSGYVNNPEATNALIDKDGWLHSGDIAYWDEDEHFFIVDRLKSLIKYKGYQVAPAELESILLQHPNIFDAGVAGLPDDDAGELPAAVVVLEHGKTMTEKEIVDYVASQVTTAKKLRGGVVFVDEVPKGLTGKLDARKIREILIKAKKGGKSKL
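Purified P. pyralis luciferase (10nM final) with 10uM D-luciferin and 10uM ATP (Km levels) in 50mM Tris acetate pH 7.5, 10mM Mg acetate, 0.01% Tween-20, 0.05% BSA; qHTS 6-point titration, ~60 µM downward; luminescence read.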
ELG1 repair inh – blocks ELG1-dependent DNA repair in HEK293T cells; Potency, µM (doses to about 46.1 µM), usual class: inhibitors; HEK293T ELG1-luciferase reporter, luminescence, 16 h; DNA damage induced by 5-fluorouridine; 330,000 tested, 2.3% active; note: nearly all actives have a fitted effect of over 55% in size
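In this reporter screen, reduction of luminescence relative to DMSO vehicle indicated activity. Compounds and 5-fluorouridine were added together to 2,000 cells per well, incubated for 16 hr at 37 °C, then developed with ONE-Glo.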
Rab9 promoter act – Rab9 promoter activation. Huh7 Rab9 promoter-luciferase reporter, luminescence, 24 h. Potency, µM (series often up to 9.22 µM), usual class: activators. 320,000 tested, 2.8% active. AID 485297; note: nearly all actives have a fitted effect of over 60% in size
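Cell-based reporter: Huh7 stable for Rab9 promoter-driven luciferase, plated in reduced-serum medium with 10% FBS at 1500 cells/well, compound-treated 24 h at 37 °C, luminescence read after 10 min reagent.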
ELG1 genotox – induces genotoxicity in HEK293T cells with luciferase-tagged ELG1; 330,000 tested, 1.3% active; HEK293T ELG1-luciferase reporter, luminescence, 16 h; Potency, µM (doses to about 46 µM), actives largely listed as activators; note: nearly all actives have a fitted effect of over 60% in size
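HEK293T cells expressing luciferase-tagged ELG1 were treated with compound or DMSO for 16 hr at 37°C. Luciferase activity was then read after 30 min with ONE-Glo at room temperature; rising signal flags genetic stress.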
SMN2 splice up – increases expression of the SMN2 splice variant; HEK293 SMN2-luciferase splicing reporter, luminescence, 30-36 h; Potency, µM (doses to about 46.1 µM), most hits filed as activators; 210,000 tested, 2.8% active; AID 1458; note: nearly all actives have a fitted effect of over 55% in size
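HEK293 cells carry an SMN2 […]–luciferase reporter in which exon 7 inclusion puts luciferase in frame. Cells were plated 10-12 h before compound addition, then incubated 30-36 h at 37C. ONE-Glo luminescence was read; sodium butyrate at 4.5 mM final served as control.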
NPC1 promoter act – NPC1 promoter activation; Huh7 NPC1 promoter luciferase reporter, 24 h; Potency, µM (highest dose often 9.22 µM), most hits filed as activators; 320,000 tested, 2.4% active; AID 485313; note: nearly all actives have a fitted effect of over 60% in size
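NPC1 promoter–luciferase Huh7 cells; 24 h compound; luminescence.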
Of the large screens only hits and unclear results are named; the others gave an inactive call. Calls come from the whole dose curve; as a rule, active = well fitted curve in the direction sought with a large enough effect; inconclusive = small, poorly fitted or top-dose-only effect, or another doubt; inactive = no such curve, though single readings can be large; an effect the other way counts as inactive or inconclusive.

Cc1[nH]c(=O)[nH]c(=O)c1NC(=O)c1ccc(OC(C)C)cc1	none (no result: SMN2 splice up)
Cc1ccc(NCCC(=O)c2cccs2)cc1Cl	FLuc counter inconclusive, ELG1 repair inh inconclusive, ELG1 genotox 21µM
Nc1ccc2nc3c(=O)n(CCc4ccccc4)c(=O)[nH]c3nc2c1	ELG1 repair inh inconclusive (no result: SMN2 splice up)
Cc1ccc(C(=O)Nc2ccc3nccnc3c2)cc1	FLuc counter 0.95µM, ELG1 repair inh inconclusive, Rab9 promoter act 0.45µM, ELG1 genotox inconclusive, SMN2 splice up 3.2µM, NPC1 promoter act 0.89µM
C[C@@]12CCC(=O)C=C1CC[C@H]1C2[C@@H](O)C[C@]2(C)[C@@H]1CC[C@@]2(O)C(=O)CO (stereo partly specified)	none (no result: FLuc counter, ELG1 repair inh, Rab9 promoter act, ELG1 genotox, NPC1 promoter act)
CCc1ccc(S(=O)(=O)c2cn(CC(=O)Nc3ccc(C)cc3)c3ccccc3c2=O)cc1	none (no result: ELG1 repair inh, Rab9 promoter act, ELG1 genotox, NPC1 promoter act)
Cn1c(Cc2ccccc2)nnc1SCC(=O)Nc1ccc(N2CCOCC2)cc1	FLuc counter inconclusive, ELG1 repair inh inconclusive (no result: SMN2 splice up)
C=CCn1c(-c2cc3c(s2)CCC(CC)C3)n[nH]c1=S (stereo unspecified)	FLuc counter 30µM, ELG1 repair inh inconclusive
COc1ccc2[nH]c(=O)c(CN(CC3CCCO3)C(=S)Nc3ccccc3)cc2c1 (stereo unspecified)	none (no result: SMN2 splice up)
COc1ccccc1CN1CCCC(CNC(=O)c2cccc3ccccc23)C1 (stereo unspecified)	none (no result: SMN2 splice up)
Cc1cc(C(=O)CSC(=S)SC(C)(C)C)ccc1Cl	none (no result: FLuc counter, ELG1 repair inh, Rab9 promoter act, ELG1 genotox, NPC1 promoter act)
CCN(C(=O)c1ccc(C(C)(C)C)cc1)c1nnc(Cn2nnc3ccccc32)s1	ELG1 repair inh 4.1µM
COc1ccc2nc(NC(=O)c3ccccc3[N+](=O)[O-])sc2c1	FLuc counter inconclusive, Rab9 promoter act inconclusive (no result: SMN2 splice up)
O=C(CNC(=O)c1cccc(Br)c1)N/N=C/c1ccc2c(c1)OCO2	FLuc counter 17µM, ELG1 genotox inconclusive (no result: SMN2 splice up)
Cn1c(=O)c(NCCc2ccccc2)c2c3c(cccc31)C(=O)c1ccccc1-2	ELG1 repair inh 20.6µM
Cc1nc2ccc(Cl)cc2nc(C)/c1=N\O	FLuc counter inconclusive, ELG1 repair inh inconclusive, ELG1 genotox 18.4µM
Cc1ccc2c(c1)COc1c3ccc(C(=O)N4CCOCC4)cc3nn1-2	FLuc counter 9.53µM, ELG1 repair inh inconclusive, Rab9 promoter act 1.58µM, ELG1 genotox 16.4µM, NPC1 promoter act 2.51µM (no result: SMN2 splice up)
O=C(O)c1cccc(Nc2ncnc3c2cnn3-c2ccccc2)c1	FLuc counter 2.1µM, ELG1 repair inh inconclusive, Rab9 promoter act 3.2µM, ELG1 genotox inconclusive, SMN2 splice up 13µM, NPC1 promoter act 1.3µM
O=c1n(S(=O)(=O)c2cccc3cccnc23)c2ccccc2n1S(=O)(=O)c1cccc2cccnc12	SMN2 splice up 11µM
Cc1ccc(NC(=O)N2CCN(C(=O)c3ccco3)CC2)cc1Cl	none (no result: SMN2 splice up)
CCOc1ccc2c(c1)c(=O)c(S(=O)(=O)c1ccc(Cl)cc1)cn2Cc1ccccc1C	none (no result: ELG1 repair inh, Rab9 promoter act, ELG1 genotox, NPC1 promoter act)
COc1cccc(-n2nnnc2SCC(=O)Nc2ccc(OC)cc2OC)c1	none (no result: SMN2 splice up)
CC(C)Cn1c(SC(C)C(=O)NCC2CCCO2)nc2ccc(Cl)cc2c1=O (stereo unspecified)	none (no result: SMN2 splice up)
CN(CC(=O)N1CCN(c2ccccn2)CC1)S(=O)(=O)c1ccc2ccccc2c1	ELG1 repair inh 10µM
O=C(O)c1cccc(OCc2ccccc2Cl)c1	FLuc counter 9.5µM, ELG1 repair inh inconclusive, Rab9 promoter act inconclusive, NPC1 promoter act inconclusive (no result: SMN2 splice up)
COc1ccccc1N1CCN(C(=O)c2cc(=O)c3c(C)cc(C)cc3o2)CC1	ELG1 repair inh 26µM (no result: SMN2 splice up)
N/C(=N\OC(=O)c1cccc(Cn2cc(C(F)(F)F)ccc2=O)c1)c1ccccc1	FLuc counter inconclusive (no result: SMN2 splice up)
CC(=O)c1sc(NC(=O)COc2ccc(C(C)C)c(C)c2)nc1C	none
O=C(CCCn1c(=O)c2cccn2c2ccccc21)NCCc1ccc(Cl)cc1	FLuc counter 3.8µM (no result: ELG1 repair inh, Rab9 promoter act, ELG1 genotox, SMN2 splice up, NPC1 promoter act)
O=C(NC(=S)Nc1ccccc1O)c1ccc(-c2ccc(Cl)cc2)o1	none
CC(C)COc1ccc(-c2nnc(-c3ccncc3)o2)cc1	FLuc counter 3.4µM, ELG1 repair inh inconclusive, Rab9 promoter act 0.63µM, NPC1 promoter act 1.1µM
